From ChEMBL document CHEMBL2218924, “A broad activity screen in support of a chemogenomic map for kinase signalling research and drug discovery” (Biochem J, 2013)

Key:
[1] = target: T1, Ephrin type-A receptor 3 (Homo sapiens) (UniProt P29320); settings: at 10 µM
T1 sequence (whole entry): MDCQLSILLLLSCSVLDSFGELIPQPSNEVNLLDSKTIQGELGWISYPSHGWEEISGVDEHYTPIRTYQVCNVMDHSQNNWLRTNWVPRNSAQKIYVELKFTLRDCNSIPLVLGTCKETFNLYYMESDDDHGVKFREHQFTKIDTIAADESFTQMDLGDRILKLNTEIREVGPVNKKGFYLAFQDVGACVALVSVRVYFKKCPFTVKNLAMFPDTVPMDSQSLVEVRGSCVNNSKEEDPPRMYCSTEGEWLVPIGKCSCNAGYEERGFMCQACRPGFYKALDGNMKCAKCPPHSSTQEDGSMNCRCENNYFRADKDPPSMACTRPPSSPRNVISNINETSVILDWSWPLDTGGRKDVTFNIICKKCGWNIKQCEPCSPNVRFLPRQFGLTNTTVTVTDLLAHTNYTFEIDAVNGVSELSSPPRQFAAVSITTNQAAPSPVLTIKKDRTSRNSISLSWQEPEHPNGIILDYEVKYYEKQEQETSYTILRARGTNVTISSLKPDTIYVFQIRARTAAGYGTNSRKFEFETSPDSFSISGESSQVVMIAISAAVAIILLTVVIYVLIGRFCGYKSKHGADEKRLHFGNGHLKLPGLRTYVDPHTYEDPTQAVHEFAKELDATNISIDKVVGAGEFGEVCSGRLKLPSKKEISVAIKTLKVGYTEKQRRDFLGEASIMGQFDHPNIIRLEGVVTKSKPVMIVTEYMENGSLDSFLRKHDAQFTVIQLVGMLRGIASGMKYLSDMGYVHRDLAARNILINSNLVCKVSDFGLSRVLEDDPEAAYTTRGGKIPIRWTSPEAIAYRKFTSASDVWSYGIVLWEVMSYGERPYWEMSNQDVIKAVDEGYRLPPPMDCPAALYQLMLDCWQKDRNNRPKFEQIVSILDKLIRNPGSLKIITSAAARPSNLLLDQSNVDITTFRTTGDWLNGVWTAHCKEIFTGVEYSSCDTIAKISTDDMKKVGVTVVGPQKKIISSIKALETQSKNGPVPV

[2] = target: Ephrin type-A receptor 4 (Homo sapiens) (UniProt P54764); settings: at 1 µM
Ephrin type-A receptor 4 (Homo sapiens), sequence (P54764 whole entry): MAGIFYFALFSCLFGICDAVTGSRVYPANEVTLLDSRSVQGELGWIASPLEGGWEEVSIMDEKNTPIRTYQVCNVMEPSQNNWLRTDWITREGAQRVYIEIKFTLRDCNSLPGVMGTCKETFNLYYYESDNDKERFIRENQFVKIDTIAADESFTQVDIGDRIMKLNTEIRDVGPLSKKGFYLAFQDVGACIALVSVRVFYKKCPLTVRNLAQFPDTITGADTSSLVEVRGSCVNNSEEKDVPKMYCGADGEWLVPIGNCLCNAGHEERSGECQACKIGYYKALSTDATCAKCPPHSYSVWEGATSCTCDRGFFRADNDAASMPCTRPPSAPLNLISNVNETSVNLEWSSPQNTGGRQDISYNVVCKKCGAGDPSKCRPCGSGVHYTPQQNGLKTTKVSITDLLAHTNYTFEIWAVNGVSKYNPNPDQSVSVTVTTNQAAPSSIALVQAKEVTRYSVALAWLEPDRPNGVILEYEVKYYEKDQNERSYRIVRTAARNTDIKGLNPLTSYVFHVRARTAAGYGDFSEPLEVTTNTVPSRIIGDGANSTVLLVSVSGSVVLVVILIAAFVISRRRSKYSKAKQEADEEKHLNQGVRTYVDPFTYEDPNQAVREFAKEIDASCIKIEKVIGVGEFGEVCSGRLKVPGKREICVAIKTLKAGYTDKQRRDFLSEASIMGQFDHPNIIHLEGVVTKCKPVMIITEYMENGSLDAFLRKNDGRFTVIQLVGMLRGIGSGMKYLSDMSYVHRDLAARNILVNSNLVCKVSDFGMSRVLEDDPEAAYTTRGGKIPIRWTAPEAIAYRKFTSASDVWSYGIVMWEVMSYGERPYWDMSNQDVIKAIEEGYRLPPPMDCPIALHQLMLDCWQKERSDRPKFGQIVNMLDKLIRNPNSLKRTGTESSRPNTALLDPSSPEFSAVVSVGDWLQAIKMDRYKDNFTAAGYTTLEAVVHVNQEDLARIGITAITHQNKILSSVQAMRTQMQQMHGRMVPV

[3] = target: Ephrin type-A receptor 4 (Homo sapiens) (UniProt P54764); settings: at 10 µM
[4] = target: Ephrin type-A receptor 5 (Homo sapiens) (UniProt P54756); settings: at 1 µM
Ephrin type-A receptor 5 (Homo sapiens), sequence (P54756 whole entry): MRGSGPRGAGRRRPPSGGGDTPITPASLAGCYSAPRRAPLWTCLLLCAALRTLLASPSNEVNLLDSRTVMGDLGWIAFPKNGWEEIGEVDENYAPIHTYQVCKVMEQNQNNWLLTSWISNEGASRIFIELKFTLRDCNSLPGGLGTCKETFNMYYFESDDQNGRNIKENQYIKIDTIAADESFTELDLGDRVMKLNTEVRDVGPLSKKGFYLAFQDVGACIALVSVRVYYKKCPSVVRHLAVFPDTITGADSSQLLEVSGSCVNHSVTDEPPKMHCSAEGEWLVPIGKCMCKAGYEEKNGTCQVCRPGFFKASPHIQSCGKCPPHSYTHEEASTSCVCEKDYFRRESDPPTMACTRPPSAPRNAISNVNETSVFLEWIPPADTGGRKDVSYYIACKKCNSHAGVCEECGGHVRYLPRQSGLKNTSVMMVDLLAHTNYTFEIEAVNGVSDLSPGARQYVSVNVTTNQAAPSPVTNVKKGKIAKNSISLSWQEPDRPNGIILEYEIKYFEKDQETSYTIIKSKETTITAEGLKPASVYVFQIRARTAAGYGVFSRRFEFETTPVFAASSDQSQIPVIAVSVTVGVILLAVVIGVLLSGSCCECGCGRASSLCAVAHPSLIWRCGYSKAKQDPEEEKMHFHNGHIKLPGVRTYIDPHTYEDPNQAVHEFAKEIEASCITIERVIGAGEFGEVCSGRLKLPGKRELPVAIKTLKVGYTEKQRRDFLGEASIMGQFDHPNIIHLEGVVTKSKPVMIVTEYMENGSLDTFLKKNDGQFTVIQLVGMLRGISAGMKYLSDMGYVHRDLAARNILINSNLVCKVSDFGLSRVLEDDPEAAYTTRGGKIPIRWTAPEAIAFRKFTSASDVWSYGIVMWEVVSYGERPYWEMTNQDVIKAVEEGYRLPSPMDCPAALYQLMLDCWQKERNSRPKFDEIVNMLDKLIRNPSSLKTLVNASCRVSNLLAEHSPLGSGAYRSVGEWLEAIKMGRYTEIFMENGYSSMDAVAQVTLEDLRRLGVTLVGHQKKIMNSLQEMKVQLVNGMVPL

[5] = target: Ephrin type-A receptor 5 (Homo sapiens) (UniProt P54756); settings: at 10 µM
[6] = target: Ephrin type-A receptor 7 (Homo sapiens) (UniProt Q15375); settings: at 1 µM
Ephrin type-A receptor 7 (Homo sapiens), sequence (Q15375 28-998 limits assumed): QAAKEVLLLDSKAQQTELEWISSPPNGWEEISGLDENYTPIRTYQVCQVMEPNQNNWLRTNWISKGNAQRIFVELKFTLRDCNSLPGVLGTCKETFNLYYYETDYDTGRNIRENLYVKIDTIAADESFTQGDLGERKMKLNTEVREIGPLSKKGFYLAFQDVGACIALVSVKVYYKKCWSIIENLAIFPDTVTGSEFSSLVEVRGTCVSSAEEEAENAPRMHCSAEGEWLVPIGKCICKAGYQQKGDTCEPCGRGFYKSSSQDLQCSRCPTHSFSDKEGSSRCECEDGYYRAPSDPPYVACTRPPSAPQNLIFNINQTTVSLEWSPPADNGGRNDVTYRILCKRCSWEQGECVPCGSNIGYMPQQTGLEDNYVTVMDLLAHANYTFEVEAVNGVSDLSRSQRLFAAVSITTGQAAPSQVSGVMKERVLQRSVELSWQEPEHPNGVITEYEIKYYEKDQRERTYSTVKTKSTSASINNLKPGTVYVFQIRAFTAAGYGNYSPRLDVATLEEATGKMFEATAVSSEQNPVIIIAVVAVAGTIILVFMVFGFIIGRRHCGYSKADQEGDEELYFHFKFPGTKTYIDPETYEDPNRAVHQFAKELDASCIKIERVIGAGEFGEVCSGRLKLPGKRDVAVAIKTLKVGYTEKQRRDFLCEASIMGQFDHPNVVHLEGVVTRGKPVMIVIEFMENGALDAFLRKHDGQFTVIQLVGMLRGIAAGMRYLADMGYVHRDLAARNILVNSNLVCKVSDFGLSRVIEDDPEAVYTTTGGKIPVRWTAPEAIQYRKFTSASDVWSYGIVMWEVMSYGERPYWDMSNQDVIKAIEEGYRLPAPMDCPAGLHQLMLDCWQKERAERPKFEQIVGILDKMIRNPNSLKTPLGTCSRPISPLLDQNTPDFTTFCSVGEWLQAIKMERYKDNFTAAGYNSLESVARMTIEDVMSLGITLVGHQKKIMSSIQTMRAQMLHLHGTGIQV

[7] = target: Ephrin type-A receptor 7 (Homo sapiens) (UniProt Q15375); settings: at 10 µM
[8] = target: T2, Ephrin type-A receptor 8 (Homo sapiens) (UniProt P29322); settings: at 1 µM
T2 sequence (whole entry): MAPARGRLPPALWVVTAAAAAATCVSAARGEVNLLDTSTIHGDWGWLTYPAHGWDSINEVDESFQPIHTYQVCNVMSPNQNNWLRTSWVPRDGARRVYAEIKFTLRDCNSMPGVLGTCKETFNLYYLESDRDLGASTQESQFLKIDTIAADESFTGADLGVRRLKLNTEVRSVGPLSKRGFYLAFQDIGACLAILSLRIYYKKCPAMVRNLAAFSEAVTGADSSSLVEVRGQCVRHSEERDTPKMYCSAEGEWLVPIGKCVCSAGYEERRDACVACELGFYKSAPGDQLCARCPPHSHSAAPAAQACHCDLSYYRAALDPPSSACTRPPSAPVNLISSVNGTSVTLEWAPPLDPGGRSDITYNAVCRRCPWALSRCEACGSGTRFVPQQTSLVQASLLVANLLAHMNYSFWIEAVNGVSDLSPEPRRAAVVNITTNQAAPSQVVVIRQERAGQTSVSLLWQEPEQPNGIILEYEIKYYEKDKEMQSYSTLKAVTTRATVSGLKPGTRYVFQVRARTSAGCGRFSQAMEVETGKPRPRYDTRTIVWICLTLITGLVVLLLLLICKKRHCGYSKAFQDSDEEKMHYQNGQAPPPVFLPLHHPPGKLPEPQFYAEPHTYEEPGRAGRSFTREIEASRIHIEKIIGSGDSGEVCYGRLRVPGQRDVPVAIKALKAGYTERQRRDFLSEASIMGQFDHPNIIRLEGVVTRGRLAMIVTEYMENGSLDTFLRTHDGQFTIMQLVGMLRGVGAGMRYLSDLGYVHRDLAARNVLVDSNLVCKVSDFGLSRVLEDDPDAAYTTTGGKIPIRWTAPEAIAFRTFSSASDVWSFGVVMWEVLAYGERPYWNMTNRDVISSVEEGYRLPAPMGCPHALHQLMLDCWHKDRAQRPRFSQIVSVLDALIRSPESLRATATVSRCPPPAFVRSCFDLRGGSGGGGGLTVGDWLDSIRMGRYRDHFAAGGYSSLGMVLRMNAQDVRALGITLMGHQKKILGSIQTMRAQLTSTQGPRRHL

[9] = target: T2, Ephrin type-A receptor 8 (Homo sapiens); settings: at 10 µM
[10] = target: T3, Ephrin type-B receptor 1 (Homo sapiens) (UniProt P54762); settings: at 1 µM
T3 sequence (whole entry): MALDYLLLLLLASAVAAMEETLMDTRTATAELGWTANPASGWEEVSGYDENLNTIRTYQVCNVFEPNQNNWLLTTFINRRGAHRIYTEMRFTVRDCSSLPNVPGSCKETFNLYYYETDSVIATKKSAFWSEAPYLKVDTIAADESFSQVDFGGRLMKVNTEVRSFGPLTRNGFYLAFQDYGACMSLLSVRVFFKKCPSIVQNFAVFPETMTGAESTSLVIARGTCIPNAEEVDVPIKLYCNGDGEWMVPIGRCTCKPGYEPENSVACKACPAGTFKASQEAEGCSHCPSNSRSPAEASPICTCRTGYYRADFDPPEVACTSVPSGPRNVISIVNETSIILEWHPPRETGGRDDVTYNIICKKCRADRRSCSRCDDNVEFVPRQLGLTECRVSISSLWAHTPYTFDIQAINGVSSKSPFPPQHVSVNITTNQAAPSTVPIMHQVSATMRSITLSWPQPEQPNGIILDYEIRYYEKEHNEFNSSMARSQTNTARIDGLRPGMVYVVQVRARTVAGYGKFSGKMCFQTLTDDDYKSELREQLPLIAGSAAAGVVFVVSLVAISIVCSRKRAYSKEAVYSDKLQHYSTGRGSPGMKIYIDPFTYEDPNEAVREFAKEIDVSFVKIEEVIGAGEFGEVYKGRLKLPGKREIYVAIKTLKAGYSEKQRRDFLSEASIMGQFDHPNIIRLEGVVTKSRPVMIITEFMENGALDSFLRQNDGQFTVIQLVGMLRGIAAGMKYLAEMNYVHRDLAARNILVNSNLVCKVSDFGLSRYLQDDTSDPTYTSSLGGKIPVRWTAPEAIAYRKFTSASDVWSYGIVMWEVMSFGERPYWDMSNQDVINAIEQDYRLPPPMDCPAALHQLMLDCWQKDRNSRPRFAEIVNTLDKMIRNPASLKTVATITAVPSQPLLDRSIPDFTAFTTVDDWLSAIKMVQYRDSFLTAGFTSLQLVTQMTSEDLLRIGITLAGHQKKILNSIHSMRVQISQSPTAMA

SMILES: O=C(Nc1cccc(Nc2nccc(Nc3cccc(C(F)(F)F)c3)n2)c1)C1CC1
- residual activity [1]: 47%
- residual activity [2]: 102%
- residual activity [3]: 92%
- residual activity [4]: 99%
- residual activity [5]: 80%
- residual activity [6]: 81%
- residual activity [7]: 43%
- residual activity [8]: 97%
- residual activity [9]: 67%
- residual activity [10]: 62%
